Only some compounds are listed: those with a hit (about 11% of all), similar ones and a draw of the others.
L3MBTL1 inh: qHTS Assay for the Inhibitors of L3MBTL1. AID 485360, 2010. AlphaScreen L3MBTL1–H3K9me1 peptide binding. 0.66% of 230,000 active. Potency, µM (highest dose often 57.1 µM), for inactives: at the top dose activity, negative = inhibition, actives largely listed as inhibitors. Lethal(3)malignant brain tumor-like protein 1 (Homo sapiens), Q9Y468; further: on the % scale 0 is the no-effect control and ±100 the full control effect; nearly all actives have a fitted effect of over 60% in size
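AlphaScreen proximity signal between nickel-chelate acceptor and streptavidin donor beads (final 10 ug/mL) reports binding of 50 nM L3MBTL1 to 75 nM biotin-H3 K9me1 peptide; complex incubated with compounds 30 min at room temperature; cefsulodin titration as control.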
JMJD2A Tudor inh: qHTS Assay for Inhibitors of JMJD2A-Tudor Domain. Lysine-specific demethylase 4A (Homo sapiens), O75164. AlphaScreen JMJD2A-Tudor / H3K4me3 peptide binding. Potency, µM (top dose mostly 114 µM), inactives show at the highest dose activity change, negative = inhibition, hits mostly inhibitors. 4.4% of 390,000 active. AID 504339, 2011; further: on the % scale 0 is the no-effect control and ±100 the full control effect; nearly all actives have a fitted effect of over 50% in size
G9a inh: qHTS Assay for Inhibitors of Histone Lysine Methyltransferase G9a | Histone-lysine N-methyltransferase EHMT2 (Homo sapiens), Q96KQ7 | G9a H3K9 monomethylation, AlphaScreen, 2 h | Potency, µM (top dose mostly 102 µM), for inactives: at the top dose activity, negative = inhibition, hits mostly inhibitors | 8.8% of 350,000 active | AID 504332, 2011; further: on the % scale 0 is the no-effect control and ±100 the full control effect; nearly all actives have a fitted effect of over 75% in size
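Using a bead-based AlphaScreen, monomethylated H3K9 product from 2 h room-temperature reactions (G9a 20 nM, peptide 500 nM, SAM 20 uM) was detected with 0.5 ug/mL rabbit anti-H3K9me1 antibody.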
BAZ2B inh: qHTS Assay for Inhibitors of BAZ2B. Potency, µM (titrated, usually from 114 µM), for the others: top-dose activity change, negative = inhibition, most hits filed as inhibitors. AlphaScreen BAZ2B-H3K14Ac peptide displacement. Bromodomain adjacent to zinc finger domain protein 2B (Homo sapiens), Q9UIF8. AID 504333, 2011. 4.4% of 360,000 active; further: on the % scale 0 is the no-effect control and ±100 the full control effect; nearly all actives have a fitted effect of over 60% in size
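In this displacement format the biotinylated H3(5-23) peptide acetylated at Lys14 serves as ligand at 50 nM, with BAZ2B at 50 nM in PBS pH 7.4 containing 0.01% Tween-20. Donor and acceptor beads are 10 ug/mL final.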
HP1b chromo inh: HTS for Inhibitors of HP1-beta Chromodomain Interactions with Methylated Histone Tails; Chromobox protein homolog 1 (Homo sapiens), P83916; 0.56% of 390,000 active; Potency, µM (top dose mostly 114 µM), inactives show at the top dose activity change, negative = inhibition, most hits filed as inhibitors; AID 540317, 2011; AlphaScreen HP1-beta / biotin-H3K9me3 peptide binding; further: nearly all actives have a fitted effect of over 70% in size
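HP1-beta protein (50 nM final) preincubated 30 min at room temperature with biotinylated H3(1-18)K9me3 peptide (50 nM) in PBS pH 7.4, 0.01% Tween-20, then compound added for 30 min. AlphaScreen streptavidin donor/nickel chelate acceptor beads (10 ug/mL final), 30 min dark, luminescence read.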
* hit, by the source's call; ? = inconclusive; · = no result shown; [ ] = another dose, or the depositor's remark. The call rests on the fitted dose curve; in most records, active means well fitted inhibition curve with a large enough effect; inconclusive means small, poorly fitted or top-dose-only effect; inactive means no such curve, though single readings can be large or run the other way. Potency means the concentration at half of the fitted maximal effect.

SMILES | L3MBTL1 inh | JMJD2A Tudor inh | G9a inh | BAZ2B inh | HP1b chromo inh
Cc1ccc(NC(=S)NCCc2ccccc2)c(C)c1 | ? | -14% | 4%[59 µM] | -37% | ?
COc1cc(C2NC(=O)C(C#N)=C(S)N2c2ccc(C)cc2)ccc1OC(C)C (stereo not given) | · | -16% | ? | -35% | 24%
O=C1CSC(=S)N1N1C(=O)c2cccc([N+](=O)[O-])c2C1=O | · | · | 6.3µM* | ? | ·
O=C(CCc1nc2ccccc2s1)Nc1cccnc1 | -2% | -18% | 40µM* | ? | 30%
CCOC(=O)N1CCN(S(=O)(=O)c2ccc(C(=O)N(CCCN(C)C)c3nc4c(C)c(C)ccc4s3)cc2)CC1 | -5% | ? | 50µM* | -35% | -18%
O=C(Nc1ccc2nn(-c3ccc(Cl)cc3)nc2c1)c1cc2ccccc2o1 | · | -11% | -26%[59 µM] | -2% | 15%
O=C(NCCNC(=O)c1ccccc1Cl)c1ccco1 | · | 79µM* | 50µM* | 16% | -3%
Clc1cccc(CN2CCC3CC2c2cc(N4CCCCC4)ccc23)c1 (stereo not given) | · | 45µM* | · | · | ?
CC(=O)NCc1ccc(C(=O)COC(=O)COc2ccc(Cl)c(C)c2)s1 | -5% | -21% | · | · | 30%
CCOC(=O)c1cnc(SCC(=O)Nc2ccc3c(c2)OCCO3)nc1N | · | -21% | 9%[2.33 µM] | -3% | 16%
Cc1sc2nc(C3CC3)nc(SCC(=O)NCc3ccco3)c2c1C | -7% | -15% | 50µM* | -13% | 26%
CCc1ccc(CNC(=O)CN2C(=O)CSc3c2c(C)nn3-c2ccccc2)cc1 | · | -10% | 12%[59 µM] | -19% | 8%
COc1ccc(C(=O)N2CCCCC2CCN2CCOCC2)cc1 (stereo not given) | · | -10% | -3%[59 µM] | -9% | 34%
Cc1cc(C)c(NC(=O)CSc2nc(=O)n(Cc3ccncc3)c3c2CCC3)c(C)c1 | · | 0% | 17%[59 µM] | -2% | 27%
Cc1nnc(NCc2ccccc2)c2c1nnn2Cc1ccccc1Cl | · | -11% | -6%[59 µM] | -2% | 55%
CCC1(C)NC(=O)N(CC(=O)Nc2sc3c(c2C(=O)OC)CCCCC3)C1=O (stereo not given) | 1% | ? | 50µM* | -26% | -24%
Cc1ccccc1-n1c(-c2ccc(=O)[nH]n2)n[nH]c1=S | 3% | ? | 18µM* | ? | -2%
CCCCC12CN3CC(C)(CN(C1)C3c1c(C)[nH]c(=O)[nH]c1=O)C2=O (stereo not given) | · | -16% | ? | -12% | 20%
COc1cc(NC(=O)CCc2c(C)nc3c(-c4ccc(F)cc4)c(C)nn3c2C)cc(OC)c1OC | · | -18% | 14%[59 µM] | -15% | 40%
Cc1occc1-c1n[nH]c(=S)n1C | 15% | -7%[11.4 µM] | 35µM* | -13% | ?
O=C(Nc1ccccc1C(=O)N1CCCC1)c1ccc(Cl)c([N+](=O)[O-])c1 | 31% | -1% | · | -18% | 14%
COc1ccccc1N1CC(C(=O)OCc2nc(N)nc(Nc3ccccc3)n2)CC1=O (stereo not given) | 7% | -22% | ? | 1% | 27%
OCC1CCCN(C(=S)Nc2ccc(OC(F)F)cc2)C1 (stereo not given) | -3% | -2% | 16% | -6% | 34%
COc1ccc2c(C)cc3n[nH]c(=S)n3c2c1 | -1% | 0.71µM* | 1µM* | ? | ?
S=c1[nH]nc(Cc2ccccc2)n1-c1cccc2ccccc12 | -9% | 25µM* | 10µM* | -32% | 6%
SMILES | L3MBTL1 inh | JMJD2A Tudor inh | G9a inh | BAZ2B inh | HP1b chromo inh
CCNC(=O)CSc1nnc(CN2CCCCCC2=O)n1-c1ccccn1 | 7% | -1%[57.1 µM] | 14% | · | 2%
CCN(CC)CCN(C(=O)c1ccc2c(c1)OCCO2)c1nc2c(Cl)cccc2s1 | · | ? | 50µM* | ? | -15%
Cc1cccc(-n2c(Cn3nc(C)c([N+](=O)[O-])c3C)n[nH]c2=S)c1 | 3% | 22µM* | ? | 12%[57.1 µM] | -7%
O=C(NCCc1ccccc1Cl)c1cc2ccccn2n1 | · | -15% | 5%[59 µM] | -3% | 29%
COC(=O)C1=C(C)OC(N)=C(C#N)C1c1ccc(OC)c(OC)c1OC (stereo not given) | 8% | 5%[57.1 µM] | -1%[12.7 µM] | 6% | 25%
O=C(CSc1ncn[nH]1)Nc1ccc(Cl)c(Cl)c1 | -3% | -5%[11.4 µM] | 45µM* | -2% | 59%
Cc1ccc(CCNC(=O)c2coc3nc4ccccc4nc23)cc1 | 2% | 40µM* | · | 0% | 29%
COc1ccc(-c2nc(C#N)c(N3CCCCC3)o2)cc1 | · | ? | -7%[2.33 µM] | 28µM* | 56µM*
Cc1cc(C(=O)CSc2nnnn2C)c(C)n1CCc1ccc(F)cc1 | -2% | -11% | 21% | 5% | 26%
CCN1CC2=C(OC(N)=C(C#N)C2c2cccs2)/C(=C/c2cccs2)C1 (stereo not given) | -17% | ? | ? | 32µM* | -22%
NC(=O)c1ccc[n+]([C@@H]2OC(COP(=O)([O-])OP(=O)(O)OCC3OC(n4cnc5c(N)ncnc54)C(O)C3O)C(O)C2O)c1 (stereo not given in full) | · | · | -40%[2.33 µM] | · | ·
N#Cc1nc(-c2ccc(COc3ccccc3)o2)oc1N1CCN(c2ccccc2)CC1 | · | -14% | ? | ? | 18%
O=C1c2cccnc2C(Nc2ccc(F)c(Cl)c2)N1Cc1cccs1 (stereo not given) | · | -10% | 50µM* | ? | 17%
CN(CC(=O)Nc1ccc(SC(F)F)cc1)C1CCCCC1 | · | 1% | 79µM* | -1% | 47%
COc1ccc(CCN(Cc2cc3ccc(C)cc3n3nnnc23)C(C)=O)cc1OC | · | 11µM* | -15% | 5% | -7%
c1cc2c3c(cccc3c1)NC1(CCCCC1)N2 | · | -30% | 1.1µM* | -32% | -7%
Cc1cccc(OCC(O)CN2CCNCC2)c1 (stereo not given) | 3% | -9% | · | 1% | 37%
COc1ccc(NC(=O)C2CCN(S(=O)(=O)c3ccc4c(c3)CCCC(=O)N4)CC2)c(OC)c1 | · | -25% | -29%[59 µM] | -1%[57.1 µM] | 12%
O=C(N/C=N/O)C1=NOC(CNc2ncc(C(F)(F)F)cc2Cl)C1 (stereo not given) | · | -4% | 45µM* | -10% | 11%
CN1CCN(c2ccc([N+](=O)[O-])cc2NC(=O)c2cccs2)CC1 | · | -12% | 1% | -16% | -4%
Nc1nc(CSC(=S)N2CCN(c3ccccc3)CC2)nc(Nc2ccccc2)n1 | -26% | ? | 45µM* | ? | -16%
O=C(c1ccccc1)c1cc(Cl)ccc1N1C(=O)C=CC1=O | -16% | 18µM* | 1.8µM* | 79µM* | 10µM*
CC(=O)C1=C(O)C(=O)N(CCc2ccccc2)C1c1ccccc1[N+](=O)[O-] (stereo not given) | 11% | 7% | 1%[59 µM] | 4% | -6%
CCOc1ccc(NC(=O)CSc2cn(CC(=O)N3CCOCC3)c3ccccc23)cc1 | · | -11% | -29%[59 µM] | -16% | 55%

Screens from PubChem BioAssay.
